# HCV inhibitor – HCV inhibition. Huh7.5.1 HCVcc-Cre infection, luciferase reporter, 44 h. Potency, µM (titrated, usually from 41.8 µM), without a hit: top-dose activity change, negative = inhibition, actives largely listed as inhibitors. hit rate 3.4% among 340,000; note: potency is the fitted concentration of half-maximal effect
#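 Antiviral activity was scored by luciferase reporter output from cells infected with HCVcc-Cre (~0.5 moi) in presence of compound, 44 h infection period, cells seeded 1,000/well 4 h prior.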
# Pf growth 96h – P. falciparum growth inhibition at 96 hours | hit rate 6.9% among 320,000 | Potency, µM (highest dose often 28.7 µM), inactives show top-dose activity change, negative = inhibition, hits mostly inhibitors | P. falciparum luciferase reporter growth, 96 h; note: potency is the fitted concentration of half-maximal effect
#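 Parasite growth measured via integrated firefly luciferase reporter in P. falciparum. Infected erythrocytes at 2% hematocrit, 0.05% parasitemia final were treated 96 hours at 37 C under 5% CO2, and luminescence was read.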
# HCMV antiviral – blocks human cytomegalovirus replication. HFF cells, HCMV-luciferase reporter, 72 h; active compounds read low. activity change, negative = inhibition, % at 57.5 µM. hit rate 4.5% among 410,000. AID 1259415; in the data active = activity change below about -60%; inconclusive = no clear call, values can overlap the other calls; inactive = above about -39%
#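 Steps: HFFs plated, 16 h 37C; compounds added; HCMV-luciferase added to MOI 1 PFU/cell; 72 h 37C; OneGlo reagent, 5 min room temperature; luminescence read, normalized to controls.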
# Pf growth 48h – P. falciparum growth inhibition at 48 hours (one generation). P. falciparum luciferase growth in erythrocytes, 48 h. Potency, µM (top dose mostly 28.7 µM), for the others: at the highest dose activity change, negative = inhibition, hits mostly inhibitors. hit rate 5.9% among 310,000. AID 504832; note: potency is the fitted concentration of half-maximal effect
#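 Parasite viability was followed by luminescence of a genomically integrated firefly luciferase. Cultures held 0.1% parasitemia at 2% hematocrit (final), incubated under 5% CO2 at 37 C.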
# MARV entry inh – Marburg virus entry inhibition; Marburg virus pseudotyped entry inhibition, cell reporter; Potency, µM (series often up to 37.8 µM), without a hit: at the highest dose activity change, negative = inhibition, hits mostly inhibitors; hit rate 1.8% among 300,000; AID 540276; calls by dose curve; tested in HEK293 cells; note: potency is the fitted concentration of half-maximal effect
# LASV entry inh – blocks Lassa virus binding to or entry into cells; hit rate 1.2% among 300,000; Potency, µM (doses to about 37.9 µM), inactives show at the highest dose activity change, negative = inhibition, most hits filed as inhibitors; AID 540256; Lassa virus pseudotype entry inhibition, cell reporter; calls by dose curve; tested in HEK293 cells; note: potency is the fitted concentration of half-maximal effect; nearly all actives have a fitted effect of over 50% in size
# * hit, by the source's call; ? = inconclusive; / = no result given; [ ] = dose if it differs, or a comment. The list is not random: actives were taken first. Their share in the collection is about 14%. Unless noted, calls come from the whole dose curve; as a rule, active = well fitted inhibition curve with a large enough effect; inconclusive = small, poorly fitted or top-dose-only effect, or another doubt; inactive = no such curve, though single readings can be large or run the other way. % is set by controls: 0 for no effect and ±100 for the full control effect.
SMILES,HCV inhibitor,Pf growth 96h,HCMV antiviral,Pf growth 48h,MARV entry inh,LASV entry inh
Clc1cccc(Cl)c1/C=N\Nc1nccs1,-14%,9.3µM*,28,?,-5%,?
O=C(NCCCNC(=O)c1cc(Cl)ccc1Cl)c1ccco1,1%,1%,-29,19%,-16%[46.1 µM],?
CCOC(=O)c1c(S(=O)(=O)N2CCCC2)c(C)n(C)c1C,9%,12µM*,0,13%,/,/
COc1ccc(-c2csc(C(NC(C)=O)c3cccc(F)c3)n2)cn1 (stereo unspecified),/,/,-31,/,/,/
CCc1ccc(-c2nc(CN3CCC(C(=O)N4CCN(c5ccccn5)CC4)CC3)c(C)o2)cc1,11µM*,39%,-16,-43%,?,?
N#Cc1c(N)sc(=S)c2c1CCN(Cc1ccccc1)C2,-26%,130%,/,10µM*,/,/
COc1ccc(N(CC(=O)NC(C)c2ccccc2)S(=O)(=O)c2ccc(C)cc2)cc1 (stereo unspecified),-16%,?,-2,-7%,-19%[46.1 µM],-20%
COc1ccc2nc(NC(=O)CCc3ccc(OC)c(OC)c3)sc2c1,?,12µM*,-38,?,/,/
CC(=O)N1CCc2cc(Br)cc(S(=O)(=O)N3CCCCCC3)c21,-15%,0%,-16,3.3µM*,2%,1%
Cn1c(NC(=O)C[n+]2cc(-c3ccc(Cl)cc3)n3c2CCC3)cc(=O)n(C)c1=O,6%,0.33µM*,-77*,4.1µM*,-16%,5%
CC(=O)c1cccc(NC(=O)c2cccc(S(=O)(=O)N3CCOCC3)c2)c1,-15%,13%,27,-24%,6%[46.1 µM],-10%
COc1ccc(C2(Nc3cccc(C(=O)O)c3C)C(=O)c3ccccc3C2=O)cc1,/,/,3,/,/,?
O=C(C1=C[C@@H](C2CCCCC2)C[C@@H](OCc2ccc(CO)cc2)O1)N1CCN(Cc2ccc3c(c2)OCO3)CC1,?,13µM*,8,4.7µM*,/,/
O=C(Nc1nc(-c2ccc(S(=O)(=O)N3CCCCCC3)cc2)cs1)c1cccs1,?,43%,-10,?,?,-12%
COc1cccc(C2c3[nH]c4ccccc4c3C[C@H]3C(=O)N(c4ccccc4C(=O)NCCCN4CCOCC4)C(=O)N23)c1 (stereo partly specified),-1%,12µM*,17,15µM*,/,/
C/C(CC(=O)N1CCN(C=O)CC1)=N\NC(=O)c1cc2ccccc2cc1O,12%,-9%,-64*,-10%,?,-17%
Cc1ccc(-n2c(C)cc(C3N=C(N)Nc4nc5ccccc5n43)c2C)c(C)c1 (stereo unspecified),?,-25%,-36,8.3µM*,?,?
Cc1ccccc1S(=O)(=O)N(C)C[C@H]1OCc2cn(nn2)CCCC(=O)N([C@H](C)CO)C[C@@H]1C,/,/,-1,/,/,/
O=C(N/N=C/c1cc([N+](=O)[O-])ccc1O)c1ccc(COc2ccc3c(c2)CCC3)o1,-27%,9.3µM*,-96*,?,?,?
Cc1ccc2cc3cc(C(=O)NCc4ccco4)oc3nc2c1,-6%,?,25,2.9µM*,?,?
CCC[C@H]1[C@@H](NS(=O)(=O)c2ccc(C#N)cc2)CC[C@@]23CCCN2C(=O)CCC[C@@H]13,/,/,-2,/,/,/
Cc1cc(/C=C2\Sc3ccccc3N2C)cc(C)[n+]1CC1CCCO1 (stereo unspecified),2.5µM*,?,-100*,?,?,?
N#CC1=C(N)N(c2cccc(Cl)c2)C2=C(C(=O)CCC2)C1c1cc(CN2CCOCC2)cs1 (stereo unspecified),/,/,-11,/,-9%[46.1 µM],11%[46.1 µM]
Cn1ncnc2c(=O)n(C)c(=O)nc1-2,0.5µM*,1%,/,0.93µM*,/,/
CCOc1ccccc1NC(=O)C(CC)n1c(C(=O)OC)cc2occc21 (stereo unspecified),/,/,3,/,?,/
SMILES,HCV inhibitor,Pf growth 96h,HCMV antiviral,Pf growth 48h,MARV entry inh,LASV entry inh
Cc1nn(Cc2ccccc2)c(C)c1C(=O)N1CCN(S(=O)(=O)/C=C/c2ccccc2)CC1,-10%,4.1µM*,0,12µM*,/,/
COc1ccc(Cn2c(C(=O)O)c(CNCCc3cc(OC)ccc3OC)c3ccc(C)cc32)cc1,/,/,-105*,/,/,?
O=C(Cn1cnc2ccccc21)N/N=C/c1ccc([N+](=O)[O-])cc1,-9%,18%,-26,19%,22%[46.1 µM],16%
CS(=O)(=O)Cc1cc(N2CCCC2)nc(-c2ccccc2)n1,-4%,-24%,-4,18%,-4%[46.1 µM],0%
COc1ccc(OC)c(/C=C(\C#N)c2nc(-c3ccc(F)cc3)cs2)c1,/,/,39,/,/,21%[46.1 µM]
COc1ccc(OC)c(NC(=O)CCN2CCN(c3ccccc3F)CC2)c1,-24%,6%,-1,/,7%,?
CS(=O)(=O)N(CC(=O)N1CCN(c2ccccc2)CC1)c1cc(C(F)(F)F)ccc1Cl,7%,/,33,-17%,-1%,-14%
Cc1ccc(C)c(COC(=O)c2cc([N+](=O)[O-])ccc2N2CCOCC2)c1,13µM*,?,?,?,?,?
CCC[C@H]1[C@H](NCc2ccccc2)CC[C@@]23CCCN2C(=O)CCC[C@@H]13,/,/,-7,/,/,/
COC(=O)c1cc(C(=O)N2CCN(c3cccc(C)c3C)CC2)cc([N+](=O)[O-])c1,?,18%,9,-19%,4.5µM*,-23%
Cc1ccccc1Nc1nnc(SCC(=O)NCC2CCCO2)s1 (stereo unspecified),12%,/,-35,/,-20%,-1%
Oc1ccccc1C=NNC(=S)Nc1ccc(F)cc1,?,/,-83*,/,?,?
Cc1ccnc(N/C=C/C(=O)c2ccc(Br)cc2)c1,1%,122%,-16,58%,?,?
CCC(C)(C)n1nnnc1C(c1ccc(C)cc1)N1CCN(Cc2cccnc2)CC1 (stereo unspecified),16%,-4%[5.75 µM],-10,13µM*,?,2%
